From PubChem BioAssay
Values without a mark were called inactive.

Experiment: MM1S myeloma cell viability, profiling panel, resazurin fluorescence, basal, 24 h, PK04 Diversity Set (AID 1174);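 also: MM1S multiple myeloma cell line; test concentration not given here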
Details: higher = more signal, called active from +8 up or from −8 down

Compound | z-score
CC(C)(C)OC(=O)CC[C@]1(C(=O)N2CCCCC2)COC(c2ccc(OCCCO)cc2)=N1 | 0.619
O=C1[C@@]23C=C(Br)[C@H](C[C@@H]2COC3)[C@@]12CO2 | -0.402
O=C1C[C@@](C(=O)NCc2ccccc2)(c2ccc([N+](=O)[O-])cc2)[C@@H](c2ccc(CO)cc2I)N1CC12CC3CC(CC(C3)C1)C2 | -1.73
O=C1C[C@@](C(=O)NCC(F)(F)F)(c2ccc([N+](=O)[O-])cc2)[C@@H](c2ccc(CO)cc2)N1CC12CC3CC(CC(C3)C1)C2 | -1.4
CN1C(=O)C2C=CC(C(O)c3ccc(I)cc3)N(Nc3ccccc3)C2C1=O (stereo not given) | -0.994
COc1cc(C(O)C2C=CC3C(=O)N(Cc4ccccc4)C(=O)C3N2n2cnnc2)cc(OC)c1OC (stereo not given) | 0.129
C=C(COC)/C(=C/C[C@@H](OC(=O)c1ccncc1)c1ccccc1OCCO)c1cc(C(=O)OC)ccc1OC | -1.03
CC(C)C[C@@H]1NC(=O)[C@@]23C(=O)N[C@@H](Cc4ccccc4)C2[C@H](C)[C@@]2(C)O[C@H]2C3/C=C/C/C=C\CNC(=O)[C@@H](C)NC1=O (stereo not given in full) | 1.33
CCCNC(=O)[C@@]1(Sc2ccc(C)cc2)CC(=O)N(C(C)C)[C@@H]1c1ccc(CO)cc1I | -2.5
CN1C(=O)C2C(C1=O)C1C=C(CCCO)C2C(c2cccs2)N1Cc1cc2c(cc1Br)OCO2 (stereo not given) | -0.35
C=C(CCCC)/C(=C/C[C@H](OC(C)=O)c1ccc(OCCO)cc1)c1cc(C(=O)OC)ccc1OC | -0.0396
COC(=O)[C@@]1(Cc2ccc(OC)cc2)[C@H]2c3cc(C(=O)N4CCCC4)n(Cc4ccc(OC(F)(F)F)cc4)c3C[C@H]2CN1C(=O)c1ccccc1 | -1.43
CS(=O)(=O)CCOC(=O)C1=CC(CCCO)=CC(C2CC2)N(Cc2cccc(OC(F)(F)F)c2)C=C1C(=O)OCCS(C)(=O)=O (stereo not given) | 0.0932
COC(=O)C1=CC(CCCO)=CC(C)N(Cc2cccc(OC(F)(F)F)c2)C=C1C(=O)OC (stereo not given) | -0.0934
[N-]=[N+]=NCc1ccccc1[C@@H]1OC(c2ccc(OCCCO)cc2)=N[C@]1(Cc1ccccc1)C(=O)NCCN1CCOCC1 | 0.162
CC(C)C(=C=CC[C@@H](O)c1cccc(OCCO)c1)C[C@@H](O)c1ccccn1 | 0.642
O=C(NCC(O)CO)[C@@]1(CCS(=O)(=O)c2ccccc2)COC(c2ccc(OCCCO)cc2)=N1 (stereo not given in full) | -0.169
CCOC(=O)C1=C[C@@H](c2ccccc2)N(S(=O)(=O)c2ccc(C)cc2)[C@H]1c1ccccc1 | -1.38

Compound | z-score
CC(C)OC(=O)CC(=O)CC(O)c1ccc([N+](=O)[O-])cc1 (stereo not given) | -0.119
COC(=O)C1N=C(c2ccc(OCCCO)cc2)N(c2ccccc2)O1 (stereo not given) | -0.279
NC(=O)NCC#Cc1ccc2c(c1)[C@]1(C(=O)N2)[C@H](C(=O)N2CCN(c3ncccn3)CC2)[C@H]2C(=O)O[C@H](c3ccccc3)[C@H](c3ccccc3)N2[C@@H]1c1ccc(OCCO)cc1 | 0.0294
[N-]=[N+]=Nc1ccccc1C[C@]1(C(=O)O)N=C(c2ccc(OCCCO)cc2)O[C@H]1c1ccccc1 | -1.1
C=C(/C(=C/C[C@@H](OC(C)=O)c1ccc(OCCO)cc1)c1cc(C(=O)OC)ccc1OC)C(C)C | -0.53
COc1ccc(NC(=O)O[C@H]2[C@@H]3OC(=O)[C@H](Cc4cccc(Br)c4)C/C=C/C[C@@H](Cc4cccc(Br)c4)C(=O)O[C@H]3[C@@H](OC)O[C@@H]2CO)cc1 | -0.37
[N-]=[N+]=NCc1ccccc1[C@H]1OC(c2ccc(OCCCO)cc2)=N[C@@]1(CCS(=O)(=O)c1ccccc1)C(=O)NCc1ccccc1 | -0.0789
COc1cc(NN2C(C(O)C3CCCCC3)C=CC3C(=O)N(C)C(=O)C32)cc(OC)c1OC (stereo not given) | -1.43
O=C1[C@@H]2[C@@H](CC(COc3ccccc3)=C3[C@@H](CCc4ccccc4)OB(O)C[C@@H]32)C(=O)N1Cc1ccccc1 | -0.0801
O=C1OCCC=C[C@H]2OC34C=CCN(c5ccc(Cl)cc5)C(=O)[C@H]3N(CCCCCCO)C(=O)[C@@H]4C12 (stereo not given in full) | 1.35
CCOC(=O)C[C@H]1[C@H](OC(=O)c2ccccc2-c2ccccc2)[C@@H](NC(=O)c2ccc3ccccc3n2)c2cc(OCCCO)ccc2N1C(=O)c1ccccc1 | -0.042
COC(=O)[C@@]1(Cc2ccc(OC)cc2)[C@H]2c3cc(C(=O)N4CCCC4)n(Cc4ccc(S(C)(=O)=O)cc4)c3C[C@H]2CN1C(=O)c1ccccc1 | -0.389
C=C[C@@H](C)[C@@H](OC(=O)Nc1ccc(SC)cc1)c1ccc(OCCO)cc1 | -0.682
NCCCCCNC(=O)[C@@H]1C[C@@H]2C(=O)N3CCC[C@H]3C(=O)N2[C@@H]1c1ccc(O)cc1 | 0.422
O=C1OCCC/C=C\[C@H]2OC34C=CCN(c5ccc6ccccc6c5)C(=O)[C@H]3N(CCCO)C(=O)[C@@H]4C12 (stereo not given in full) | -0.104
CC(=O)NCCCC[C@@H]1NC(=O)[C@@H]2C[C@H](C(=O)NCCCCCCN)[C@H](c3cccc(OCCO)c3)N2C1=O | -0.152
COCCOC(=O)N1C(=O)[C@@]2(c3cc(C#CCNC(N)=O)ccc31)[C@H](c1ccc(OCCO)cc1)N1[C@H](c3ccccc3)[C@H](c3ccccc3)OC(=O)[C@H]1[C@@H]2C(N)=O | 0.421
